Assay results as given in PubChem BioAssay (NCI).
Compounds without any hit were thinned out: in the full panel of roughly 79,000, 15% have a hit. A number with no mark means an inactive call. Active and inactive are the calls of the source. Rule as the data show it: active = growth inhibition above about 70%; inactive = the rest.

Columns and labels:
[1] = NCI Yeast Anticancer Drug Screen. Data for the rad52 strain (AID 147);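 also: 0% = growth of vehicle-treated control cultures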; conditions: S. cerevisiae rad52 mutant growth inhibition, hits give high values
Summary of the method: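 Measured: yeast growth inhibition. System: strain with a defined DNA damage repair alteration. Reference: vehicle-treated control cultures.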

[2] = NCI Yeast Anticancer Drug Screen. Data for the wt1 strain (AID 149);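 also: 0% = growth of vehicle-treated wt1 cultures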; conditions: S. cerevisiae wt1 strain (SPY 50644) growth inhibition, hits give high values
Summary of the method: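 Vehicle-normalised growth inhibition; strain wt1; compound exposure.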

[3] = NCI Yeast Anticancer Drug Screen. Data for the rad50EPP+ strain (AID 151);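 also: 0% = growth of vehicle-treated control cultures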; conditions: S. cerevisiae rad50 mutant strain, hits give high values
Summary of the method: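 One strain with a rad50 alteration (rad50EPP+) was compound-treated, its growth then compared to that of vehicle controls.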

[4] = NCI Yeast Anticancer Drug Screen. Data for the mgt1 strain (AID 153); conditions: S. cerevisiae mgt1 mutant growth inhibition, hits give high values
Summary of the method: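 After exposure of the mgt1 yeast mutant to compound, growth was measured and reported as inhibition compared with vehicle controls.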

[5] = NCI Yeast Anticancer Drug Screen. Data for the rad50 strain (AID 155);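 also: 0% = growth of vehicle-only cultures of the same strain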; conditions: S. cerevisiae rad50 strain growth inhibition, hits give high values
Summary of the method: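 A DNA repair-deficient yeast mutant serves as the test organism; compound-induced growth inhibition is calculated against vehicle-treated cells.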

[6] = NCI Yeast Anticancer Drug Screen. Data for the mec2-1 strain (AID 157); conditions: S. cerevisiae mec2-1 strain, hits give high values
Summary of the method: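 Test agents were screened against the mec2-1 yeast strain, with defined DNA repair or cell cycle alteration. Growth was scored as inhibition against vehicle-only controls.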

[7] = NCI Yeast Anticancer Drug Screen. Data for the rad14 strain (AID 159);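 also: 0% = growth of vehicle-treated control cultures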; conditions: S. cerevisiae rad14 strain growth inhibition, hits give high values
Summary of the method: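 Vehicle-treated cultures served as the baseline for growth inhibition of a DNA repair-mutant yeast strain exposed to each compound.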

[8] = NCI Yeast Anticancer Drug Screen. Data for the sgs1 mgt1 strain (AID 161);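 also: 0% = growth of cultures given vehicle only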; conditions: S. cerevisiae sgs1 mgt1 strain, hits give high values
Summary of the method: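 Genetically altered yeast, compound exposure, growth inhibition relative to vehicle.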

[9] = NCI Yeast Anticancer Drug Screen. Data for the CLN2oe strain (AID 163);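 also: 0% = growth of vehicle-only control cultures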; conditions: S. cerevisiae CLN2oe strain, hits give high values
Summary of the method: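 Here, growth inhibition in a cell-cycle-altered yeast strain after compound exposure was quantified against vehicle control growth.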

[10] = NCI Yeast Anticancer Drug Screen. Data for the cln2 rad14 strain (AID 165);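 also: 0% = growth equal to vehicle treated cultures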; conditions: S. cerevisiae cln2 rad14 strain, hits give high values
Summary of the method: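 Growth of compound-exposed yeast (cln2 rad14 genotype) measured and expressed as inhibition relative to vehicle.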

[11] = NCI Yeast Anticancer Drug Screen. Data for the bub3 strain (AID 167); conditions: S. cerevisiae bub3 mutant strain, hits give high values
Summary of the method: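 Inhibition values come from growth of compound-treated mutant yeast normalised to vehicle-treated controls.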

[12] = NCI Yeast Anticancer Drug Screen. Data for the wt2 strain (AID 169);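 also: 0% = growth of vehicle-treated yeast cultures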; conditions: S. cerevisiae wt2 strain growth inhibition, hits give high values
Summary of the method: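 Genetically defined yeast strains from a DNA-repair/cell-cycle panel were used. Compound-exposed yeast growth was measured, and the inhibition was calculated relative to vehicle treatment.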

[13] = NCI Yeast Anticancer Drug Screen. Data for the mlh1 strain (AID 171);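 also: 0% = growth of vehicle-treated control cultures of the same strain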; conditions: S. cerevisiae mlh1 strain growth inhibition, hits give high values
Summary of the method: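 Here the genetically defined yeast mutant is grown with each compound, and the extent to which its growth falls below that of vehicle-exposed cells is reported.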

[14] = NCI Yeast Anticancer Drug Screen. Data for the sgs1 strain (AID 173);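 also: 0% = growth of vehicle-only control cultures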; conditions: S. cerevisiae sgs1 mutant, hits give high values
Summary of the method: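 Relative growth inhibition, referenced to vehicle, was determined in a yeast strain with a defined alteration affecting DNA damage repair or cell cycle control after compound exposure.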

[15] = NCI Yeast Anticancer Drug Screen. Data for the mlh1 rad18 strain (AID 175); conditions: S. cerevisiae mlh1 rad18 strain growth inhibition, hits give high values
Summary of the method: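 In this whole-cell yeast screen, a strain with altered DNA damage repair is challenged with compound, and its growth is measured against matched vehicle-treated controls.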

[16] = NCI Yeast Anticancer Drug Screen. Data for the rad18 strain (AID 177); conditions: S. cerevisiae rad18 mutant growth inhibition, hits give high values
Summary of the method: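 Screen uses a yeast strain with a defined lesion in DNA damage repair; compound effect is read as loss of growth compared to untreated vehicle cultures.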

[17] = at 5.0 µM (retest, dose inferred, filed as 0.5)
[18] = at 50.0 µM (retest, dose inferred, filed as 5.0)

Cc1cc(Cl)ccc1NC(=O)/C(Cl)=C1/Sc2ccccc2NC1=O
growth inhibition ([1]; at 1.2 µM): -3% | growth inhibition ([1]; at 3.7 µM): -3% | growth inhibition ([1]; at 11.0 µM): -2% | growth inhibition ([1]; at 33.0 µM): 0% | growth inhibition ([1]; at 100.0 µM): 27% | growth inhibition ([2]; at 1.2 µM): -1% | growth inhibition ([2]; at 3.7 µM): -3% | growth inhibition ([2]; at 11.0 µM): -4% | growth inhibition ([2]; at 33.0 µM): -41% | growth inhibition ([2]; at 100.0 µM): 3% | growth inhibition ([3]; at 1.2 µM): 1% | growth inhibition ([3]; at 3.7 µM): 4% | growth inhibition ([3]; at 11.0 µM): 7% | growth inhibition ([3]; at 33.0 µM): 8% | growth inhibition ([3]; at 100.0 µM): 2% | growth inhibition ([4]; at 1.2 µM): -2% | growth inhibition ([4]; at 3.7 µM): -1% | growth inhibition ([4]; at 11.0 µM): -3% | growth inhibition ([4]; at 33.0 µM): -5% | growth inhibition ([4]; at 100.0 µM): -2% | growth inhibition ([5]; at 1.2 µM): 2% | growth inhibition ([5]; at 3.7 µM): 24% | growth inhibition [5, 17]: 47% | growth inhibition ([5]; at 11.0 µM): 29% | growth inhibition ([5]; at 33.0 µM): 3% | growth inhibition [5, 18]: 82% (active) | growth inhibition ([5]; at 50.0 µM): 72% (active) | growth inhibition ([5]; at 100.0 µM): 24% | growth inhibition ([6]; at 1.2 µM): -1% | growth inhibition ([6]; at 3.7 µM): -5% | growth inhibition [6, 17]: 24% | growth inhibition ([6]; at 11.0 µM): -6% | growth inhibition ([6]; at 33.0 µM): -5% | growth inhibition [6, 18]: 62% | growth inhibition ([6]; at 50.0 µM): 56.9% | growth inhibition ([6]; at 100.0 µM): 16% | growth inhibition ([7]; at 1.2 µM): 1% | growth inhibition ([7]; at 3.7 µM): 4% | growth inhibition ([7]; at 11.0 µM): 5% | growth inhibition ([7]; at 33.0 µM): 4% | growth inhibition ([7]; at 100.0 µM): 2% | growth inhibition [8, 17]: 36% | growth inhibition [8, 18]: 91% (active) | growth inhibition ([8]; at 50.0 µM): 68.5% | growth inhibition ([9]; at 1.2 µM): -8% | growth inhibition ([9]; at 3.7 µM): -1% | growth inhibition ([9]; at 11.0 µM): -6% | growth inhibition ([9]; at 33.0 µM): -7% | growth inhibition ([9]; at 100.0 µM): -14% | growth inhibition [10, 17]: 23% | growth inhibition [10, 18]: 57% | growth inhibition ([10]; at 50.0 µM): -5.3% | growth inhibition ([11]; at 1.2 µM): -2% | growth inhibition ([11]; at 3.7 µM): -2% | growth inhibition [11, 17]: 35% | growth inhibition ([11]; at 11.0 µM): -3% | growth inhibition ([11]; at 33.0 µM): -4% | growth inhibition [11, 18]: 91% (active) | growth inhibition ([11]; at 50.0 µM): 20.2% | growth inhibition ([11]; at 100.0 µM): 7% | growth inhibition ([12]; at 1.2 µM): -2% | growth inhibition ([12]; at 3.7 µM): 7% | growth inhibition ([12]; at 11.0 µM): -2% | growth inhibition ([12]; at 33.0 µM): -2% | growth inhibition ([12]; at 100.0 µM): 2% | growth inhibition ([13]; at 1.2 µM): -1% | growth inhibition ([13]; at 3.7 µM): -3% | growth inhibition ([13]; at 11.0 µM): -3% | growth inhibition ([13]; at 33.0 µM): -5% | growth inhibition ([13]; at 100.0 µM): 0% | growth inhibition ([14]; at 1.2 µM): -1% | growth inhibition ([14]; at 3.7 µM): 2% | growth inhibition ([14]; at 11.0 µM): 4% | growth inhibition ([14]; at 33.0 µM): 7% | growth inhibition ([14]; at 100.0 µM): 31% | growth inhibition [15, 17]: 35% | growth inhibition [15, 18]: 80% (active) | growth inhibition ([15]; at 50.0 µM): 69.2% | growth inhibition ([16]; at 1.2 µM): 0% | growth inhibition ([16]; at 3.7 µM): 3% | growth inhibition ([16]; at 11.0 µM): 4% | growth inhibition ([16]; at 33.0 µM): 6% | growth inhibition ([16]; at 100.0 µM): 45%

NCc1c(O)ccc2ccccc12
growth inhibition ([1]; at 1.2 µM): -17% | growth inhibition ([1]; at 3.7 µM): -11% | growth inhibition ([1]; at 11.0 µM): -1% | growth inhibition ([1]; at 33.0 µM): 64% | growth inhibition ([1]; at 100.0 µM): 99% (active) | growth inhibition ([2]; at 1.2 µM): 8% | growth inhibition ([2]; at 3.7 µM): 11% | growth inhibition ([2]; at 11.0 µM): 27% | growth inhibition ([2]; at 33.0 µM): 90% (active) | growth inhibition ([2]; at 100.0 µM): 99% (active) | growth inhibition ([3]; at 1.2 µM): -5% | growth inhibition ([3]; at 3.7 µM): -18% | growth inhibition ([3]; at 11.0 µM): 10% | growth inhibition ([3]; at 33.0 µM): 52% | growth inhibition ([3]; at 100.0 µM): 88% (active) | growth inhibition ([4]; at 1.2 µM): -2% | growth inhibition ([4]; at 3.7 µM): -7% | growth inhibition ([4]; at 11.0 µM): 3% | growth inhibition ([4]; at 33.0 µM): 98% (active) | growth inhibition ([4]; at 100.0 µM): 99% (active) | growth inhibition ([5]; at 1.2 µM): -11% | growth inhibition ([5]; at 3.7 µM): -10% | growth inhibition [5, 17]: -150% | growth inhibition ([5]; at 11.0 µM): 2% | growth inhibition ([5]; at 33.0 µM): 92% (active) | growth inhibition [5, 18]: 83% (active) | growth inhibition ([5]; at 50.0 µM): 89.2% (active) | growth inhibition ([5]; at 100.0 µM): 98% (active) | growth inhibition ([6]; at 1.2 µM): -3% | growth inhibition ([6]; at 3.7 µM): -1% | growth inhibition [6, 17]: -46% | growth inhibition ([6]; at 11.0 µM): 4% | growth inhibition ([6]; at 33.0 µM): 25% | growth inhibition [6, 18]: -15% | growth inhibition ([6]; at 50.0 µM): 47.5% | growth inhibition ([6]; at 100.0 µM): 99% (active) | growth inhibition ([7]; at 1.2 µM): -3% | growth inhibition ([7]; at 3.7 µM): 5% | growth inhibition ([7]; at 11.0 µM): 49% | growth inhibition ([7]; at 33.0 µM): 99% (active) | growth inhibition ([7]; at 100.0 µM): 99% (active) | growth inhibition [8, 17]: -60% | growth inhibition [8, 18]: 74% (active) | growth inhibition ([8]; at 50.0 µM): 85.9% (active) | growth inhibition ([9]; at 1.2 µM): -6% | growth inhibition ([9]; at 3.7 µM): -4% | growth inhibition ([9]; at 11.0 µM): -1% | growth inhibition ([9]; at 33.0 µM): 18% | growth inhibition ([9]; at 100.0 µM): 98% (active) | growth inhibition [10, 17]: -53% | growth inhibition [10, 18]: -25% | growth inhibition ([10]; at 50.0 µM): 17.2% | growth inhibition ([11]; at 1.2 µM): -7% | growth inhibition ([11]; at 3.7 µM): -4% | growth inhibition [11, 17]: -71% | growth inhibition ([11]; at 11.0 µM): 0% | growth inhibition ([11]; at 33.0 µM): 79% (active) | growth inhibition [11, 18]: 60% | growth inhibition ([11]; at 50.0 µM): 93.7% (active) | growth inhibition ([11]; at 100.0 µM): 98% (active) | growth inhibition ([12]; at 1.2 µM): 6% | growth inhibition ([12]; at 3.7 µM): 9% | growth inhibition ([12]; at 11.0 µM): 70% (active) | growth inhibition ([12]; at 33.0 µM): 99% (active) | growth inhibition ([12]; at 100.0 µM): 99% (active) | growth inhibition ([13]; at 1.2 µM): -10% | growth inhibition ([13]; at 3.7 µM): -4% | growth inhibition ([13]; at 11.0 µM): 4% | growth inhibition ([13]; at 33.0 µM): 96% (active) | growth inhibition ([13]; at 100.0 µM): 98% (active) | growth inhibition ([14]; at 1.2 µM): -10% | growth inhibition ([14]; at 3.7 µM): -5% | growth inhibition ([14]; at 11.0 µM): 37% | growth inhibition ([14]; at 33.0 µM): 99% (active) | growth inhibition ([14]; at 100.0 µM): 99% (active) | growth inhibition [15, 17]: -138% | growth inhibition [15, 18]: 83% (active) | growth inhibition ([15]; at 50.0 µM): 94% (active) | growth inhibition ([16]; at 1.2 µM): -6% | growth inhibition ([16]; at 3.7 µM): -6% | growth inhibition ([16]; at 11.0 µM): 7% | growth inhibition ([16]; at 33.0 µM): 87% (active) | growth inhibition ([16]; at 100.0 µM): 99% (active)
